Inconclusive results are not listed. Active and inactive are the calls of the source. Calls follow the shape of the dose curve; as a rule, active = well fitted activation curve with a large enough effect; inconclusive = small, poorly fitted or top-dose-only effect; inactive = flat fitted curve, though single readings scatter.

This test can be described thus: Cellular Toxicity (caspase-3) Hek293 (AID 664).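 Also: cells exposed to compound for 16 h at 37 °C before readout.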 Conditions: HEK293 caspase-3 activation, DMSO = 0%, 100 µM tamoxifen = 100%; at 92.2 µM (top of the series). The text has this: NIH Chemical Genomics Center [NCGC]
NIH Molecular Libraries Screening Centers Network [MLSCN]
National Institutes of Environmental Health Sciences [NIEHS]
National Toxicology Program [NTP]
We have developed a 1536-well cell-based assay for quantitative high throughput screening (qHTS) against a number of cell lines to determine in vitro caspase 3/7 of small molecules. This particular assay uses the Hek 293 cell line which is derived from human embryonic kidney cells.
NCGC Assay Protocol Summary:
The Caspase-Glo 3/7 assay (Promega) is a homogeneous method to measure caspase-3 and caspase-7 activities in cultured cells. The quantitation of caspase 3/7 activity is based on the cleavage of a peptide-aminoluciferin substrate. After caspase cleaves the substrate the free aminoluciferin is liberated and serves as the substrate of luciferase, which generates the light. The luminescent signal is proportional to amount of caspase 3/7 activity present.
Using the Caspase-Glo 3/7 assay, the amount of caspase 3/7 activity was measured in the Hek 293 cell line with complete culture medium following compound treatment for 16 hours. The assay was performed in opaque white 1536-well plates. In the screen, tamoxifen and doxorubicin were used as positive controls. Library compounds were measured for their ability to cause the activation of caspase 3/7 in the cell line, as reflected by an increase in luminescence signal, in a concentration-dependent manner. Data were normalized to the controls for basal activity (DMSO only) and 100% stimulation (100 uM tamoxifen). AC50 values were determined from concentration-response data modeled with the standard Hill equation.
qHTS protocol for caspase 3/7 assay in Hek 293 cells
[Step] [Parameter] [Value] [Description]
2. Time; 5 hr; 37 °C incubation
4. Controls; 23 nL; Tamoxifen 0.23 uM to 100 uM & Doxorubicin 7.0 pM to 100 uM
5. Time; 16 hr; 37 °C incubation
6. Reagent; 5 uL; Caspase-Glo 3/7 reagent
7. Time; 20 min; Room Temperature
8. Detection; Luminescence; Viewlux plate reader
Keywords: caspase 3/7, apoptosis, Hek 293 cell line, luminescence, NTPHTS, NTPHTS_NCGC, NIEHS, EPA, DSSTox, MLSMR, MLSCN, NIH Roadmap, qHTS, NCGC
`Oc1ccc(O)c2c(O)cccc12`: the caspase-3 activation was 18% (inactive).
Regarding `c1ccc(CSCc2ccccc2)cc1`, the caspase-3 activation was 0.61% (inactive).
With `Nc1ccccc1O` the figure was 4.27% (inactive); with `CCCCOC(=O)COc1ccc(Cl)cc1Cl`, -0.377% (inactive); with `Oc1cc2c(cc1O)[C@H]1c3ccc(O)c(O)c3OC[C@@]1(O)C2`, 0.207% (inactive).
As to `Nc1cc([N+](=O)[O-])ccc1O`, the caspase-3 activation was -0.467% (inactive).
In the case of `CCc1ccc(C(c2ccc(CC)cc2)C(Cl)Cl)cc1`, the caspase-3 activation is 1.15% (inactive).
With `Cc1cc(-c2ccc(N=Nc3cc(S(=O)(=O)O)c4ccccc4c3N)c(C)c2)ccc1N=Nc1cc(S(=O)(=O)O)c2ccccc2c1N` the figure was -4.55% (inactive).
With `c1ccc2c(c1)ccc1ccccc12`, the caspase-3 activation was -0.803% (inactive).
With `CN(C)c1ccc(Cc2ccc(N(C)C)cc2)cc1` the figure was 2.63% (inactive); with `C[Si](C)(C)Cl`, 1.84% (inactive); with `CN(C)c1ccc(C(=N)c2ccc(N(C)C)cc2)cc1`, 7.49% (inactive).
Then `Brc1cc(Oc2cc(Br)c(Br)c(Br)c2Br)c(Br)c(Br)c1Br`, with 0.395% (inactive); and `Cc1ccc(S(N)(=O)=O)cc1`, with -1.71% (inactive); and `Oc1c(Cl)cc(Cl)c(Cl)c1Cl`, with 1.49% (inactive).
With `Nc1ccc(N=Nc2ccccc2)c(N)c1` the figure was -11.8% (inactive); with `Nc1ccc2c(c1)C(=O)c1ccccc1C2=O`, -8.84% (inactive); with `OCC(CBr)(CBr)CBr`, 0.713% (inactive).
Regarding `c1ccc(SCCSc2ccccc2)cc1`, the caspase-3 activation was 0.456% (inactive).
`Nc1cnn([C@@H]2O[C@H](CO)[C@@H](O)[C@H]2O)c(=O)n1`: the caspase-3 activation was -2.69% (inactive).
With `C1CCCNCC1` the figure was 2.08% (inactive).
Regarding `CCCCCCN`, the caspase-3 activation was 1.72% (inactive).
For `CC(=O)OC(C(=O)c1ccccc1)c1ccccc1` (stereo not given), the caspase-3 activation was -0.138% (inactive).
For `C=C1CC[C@H](O)C/C1=C/C=C1\CCC[C@]2(C)[C@@H]([C@H](C)CCCC(C)C)CC[C@@H]12`, the caspase-3 activation is 173% (active).
Turning to `Brc1ccc(-c2ccccc2)cc1`, the caspase-3 activation is -0.717% (inactive).
With `O=C1OC(=O)c2ccccc21`, the caspase-3 activation was 1.71% (inactive).
Then `CCOc1ccc2nc(N)sc2c1`, with 2.81% (inactive).
Then `CCCCC(CC)COP(=O)(OCC(CC)CCCC)OCC(CC)CCCC` (stereo not given), with 2.89% (inactive).
For the compound `CCCCCCc1ccc(-c2ccc(C#N)cc2)cc1`, the caspase-3 activation was 0.233% (inactive).
`O=c1[nH]ncc2ccccc12`: the caspase-3 activation was -1.83% (inactive).
For the compound `CCC(Cl)CC(Cl)C(Cl)C(Cl)C(Cl)C(C)Cl` (stereo not given), the caspase-3 activation is 5.41% (inactive).
With `C=Cc1cccc(C)c1` the figure was -0.822% (inactive); with `CC(C)COC(=O)COc1cc(Cl)c(Cl)cc1Cl`, 3.66% (inactive).
Then `Nc1ccc(-c2ccc(N)c(O)c2)cc1O`, with 0.00867% (inactive).
As for `Cc1c2ccccc2c(C)c2c1ccc1ccccc12`, the caspase-3 activation is 2.33% (inactive).
With `O=C(Cl)c1ccc([N+](=O)[O-])cc1` the figure was -0.0349% (inactive).
With `c1c[nH]cn1` the figure was -0.608% (inactive).
On to `CC(CCC(=O)O)(c1ccc(O)cc1)c1ccc(O)cc1`, for which the caspase-3 activation is 1.18% (inactive).
With `CC(=O)Nc1cccc(C)c1` the figure was -2.37% (inactive); with `Nc1cc(C(=O)O)c(O)c(S(=O)(=O)O)c1`, 0.407% (inactive).

For the origin of these results see PubChem BioAssay (NCATS).
